Data from PubChem BioAssay (NCI).
Compounds without any hit were thinned out: in the full panel of roughly 83,000, 20% have a hit.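 Treatment: one concentration, 48 hours, 96-well format. Scoring: percent growth, with anything below 10 considered active.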 Unmarked numbers belong to inactive results. Active and inactive are the calls of the source.

Assays:
Assay in all cases: NCI-60 one-dose screen, 48 h (100 = growth as untreated, 0 = no growth, -100 = all killed)
Conditions in all cases: 10 µM
RPMI-8226 leukemia = tested on: RPMI-8226 leukemia
OVCAR-8 ovarian = tested on: OVCAR-8 ovarian
OVCAR-5 ovarian = tested on: OVCAR-5 ovarian
OVCAR-4 ovarian = tested on: OVCAR-4 ovarian
SK-OV-3 ovarian = tested on: SK-OV-3 ovarian
IGROV1 ovarian = tested on: IGROV1 ovarian
OVCAR-3 ovarian = tested on: OVCAR-3 ovarian
HS 578T breast = tested on: HS 578T breast
NCI/ADR-RES ovarian = tested on: NCI/ADR-RES ovarian
BT-549 breast = tested on: BT-549 breast
MDA-MB-435 melanoma = tested on: MDA-MB-435 melanoma
SW-620 colon = tested on: SW-620 colon
MCF7 breast = tested on: MCF7 breast
HCT-116 colon = tested on: HCT-116 colon
HCC-2998 colon = tested on: HCC-2998 colon
KM12 colon = tested on: KM12 colon
T-47D breast = tested on: T-47D breast

Row | Compound | growth (RPMI-8226 leukemia) | growth (OVCAR-8 ovarian) | growth (OVCAR-5 ovarian) | growth (OVCAR-4 ovarian) | growth (SK-OV-3 ovarian) | growth (IGROV1 ovarian) | growth (OVCAR-3 ovarian) | growth (HS 578T breast) [%] | growth (NCI/ADR-RES ovarian) [%] | growth (BT-549 breast) | growth (MDA-MB-435 melanoma) | growth (SW-620 colon) | growth (MCF7 breast) | growth (HCT-116 colon) | growth (HCC-2998 colon) | growth (KM12 colon) | growth (T-47D breast)
1 | NC1=NC(=O)C(c2ccccc2)(c2ccccc2)S1 | 96.3% | 107% | 109% | 97% | 105% | 115% | 119% | 108 | 109 | 118% | 121% | 108% | 105% | 106% | 108% | 107% | –
2 | CCCCCCCCCCCCCCCCCC(=O)OCCCCCCC | 96.8% | 102% | 106% | 110% | 105% | 111% | 101% | 109 | – | 110% | 94.6% | 97.5% | 107% | 118% | 102% | 97.6% | 99.6%
3 | O=C(Nc1cccc(-n2cc(-c3ccncc3)c(-c3cc(O)cc(Cl)c3)n2)c1)c1ccc(N2CCOCC2)c(C(F)(F)F)c1 | -3.77% (active) | 22.7% | 81.4% | 77.1% | 50.7% | 44.3% | 36.4% | – | 35 | 52.2% | 23% | -26.2% (active) | 29.7% | 12.7% | -3.65% (active) | 9.89% (active) | 29.3%
4 | CC(=O)O[C@]1(C)CC[C@H]2[C@H](CNCCc3ccc(Cl)cc3)C(=O)O[C@@H]2C2=C(C)C(=O)C[C@H]21 | 64.7% | 93.1% | 100% | 87.4% | 101% | 97.5% | 99.2% | 150 | 109 | – | 88% | 82% | 68.4% | 83.9% | 94.6% | – | –
5 | CC/C(C)=C(\C)C(=O)O | 107% | 103% | 112% | 118% | 91.9% | 104% | 105% | 100 | 108 | – | 99.1% | 105% | 98.6% | 109% | 108% | 103% | –
6 | CS(=O)(=O)Nc1ccc(Nc2c3ccccc3nc3cc(N)ccc23)cc1 | 21.6% | 24.8% | 56.6% | 43.2% | 32% | 37.5% | 15.3% | 23.7 | 96.5 | – | 53.6% | 39.8% | 6.57% (active) | 28% | 35.2% | 5.56% (active) | –
7 | CC(C)N(CCNc1nc(C(Cl)(Cl)Cl)nc2cc(Cl)ccc12)C(C)C | 3.61% (active) | -73.9% (active) | -11.1% (active) | 7.56% (active) | -27.6% (active) | -38.4% (active) | -37.5% (active) | 12 | – | 21.3% | -47.2% (active) | -30.6% (active) | -85.6% (active) | -90.6% (active) | -50.2% (active) | -79.1% (active) | 5.12% (active)
8 | FC(F)(F)c1ccc2nc(-c3nc(-c4ccccc4)n4ccccc34)[nH]c2c1 | 51.6% | 17.3% | 85.6% | -3.4% (active) | 52.8% | 67.7% | 79.1% | – | 44.4 | 85.9% | 87.5% | 72% | 38.3% | 8.85% (active) | 82.6% | 52.4% | 48.3%
9 | CCC(=O)N1C/C(=C/c2ccc(Br)cc2)C(=O)/C(=C/c2ccc(Br)cc2)C1 | -28.2% (active) | -7.14% (active) | -22.8% (active) | -0.254% (active) | -30.6% (active) | -67.6% (active) | -62.6% (active) | – | 10.2 | -48.4% (active) | -63% (active) | -64.2% (active) | -16.1% (active) | -88.4% (active) | -85.9% (active) | – | 13%
